Out of some 310,000 compounds screened, about 18,000 (5.8%) were called active. Inconclusive results (about 22%) are left out. Calls come from the whole dose curve; as a rule, active = well fitted inhibition curve with a large enough effect; inconclusive = small, poorly fitted or top-dose-only effect, or another doubt; inactive = no such curve, though single readings can be large or run the other way. What follows is part of a selection rich in actives, with near analogues and random picks from the rest. Where a call stands in place of a potency, no number is given.
Assay: Primary qHTS for delayed death inhibitors of the malarial parasite plastid, 48 hour incubation
Details: P. falciparum luciferase growth in erythrocytes; series mostly up to 28.7 µM
Procedure, shortened: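 Luciferase-expressing P. falciparum in infected erythrocytes (2% hematocrit, 0.1% parasitemia final) in RPMI 1640/0.5% Albumax were exposed to compound for 48 hours at 37 C, 5% CO2; growth read as luminescence.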
Potency is the fitted concentration of half-maximal effect.

Q: Which Potency does the source give for `O=C(NC1CCCC1)C1CCN(C(=O)Nc2cccc(Cl)c2)CC1` here?
A: The Potency was “inactive”.

Q: Which Potency does the source give for `Cc1ccc(N2C(=O)C3N=NN(CC(=O)N4N=C(c5cccc6ccccc56)CC4c4ccccc4)C3C2=O)cc1` (stereo not drawn) here?
A: Its Potency is 13.1 µM (active).

Q: For `Cc1cc(C)c(C#N)c(SCC(=O)N(CC(C)C)C2CCS(=O)(=O)C2)n1` (stereo not drawn), which Potency is on record?
A: Its Potency is “inactive”.

Q: Which Potency does the source give for `CC(=O)O[C@H]1c2ccccc2-c2ccccc2[C@@H]1OC(C)=O` here?
A: The Potency was “inactive”.

Q: For `COC(=O)C1=C(Nc2ccc(C)cc2)C=C(C)C(C(=O)OC)C1c1ccc(F)cc1` (stereo not drawn), which Potency is on record?
A: Its Potency is 3.7 µM (active).

Q: For `CCc1ccc(OCC(=O)N(Cc2ccccc2)C2CCS(=O)(=O)C2)cc1` (stereo not drawn), which Potency is on record?
A: The Potency was “inactive”.

Q: Which Potency does the source give for `COc1ccc(S(=O)(=O)N2CCCCC2)cc1NC(=O)c1cc([N+](=O)[O-])ccc1N1CCOCC1` here?
A: The Potency was 9.28 µM (active).

Q: Which Potency does the source give for `CN(C)c1ccc(CNC(=O)CN2C(=O)COc3ccc(S(=O)(=O)N4CCCC4)cc32)cc1` here?
A: Its Potency is “inactive”.

Q: With `O=C(NCc1ccco1)c1cccn2c(=O)c3c4c(sc3nc12)CCCC4` as the compound, how does the Potency read?
A: The Potency was “inactive”.

Q: With `C#CCOc1ccccc1/C=C1/C(=O)ON=C1C` as the compound, how does the activity change, negative = inhibition read?
A: The activity change, negative = inhibition was -13.9% [at 0.00184 µM] (inactive).

Q: Which Potency does the source give for `CC(Oc1cc2oc(=O)c3c(c2cc1Cl)CCCC3)C(=O)NCc1ccncc1` (stereo not drawn) here?
A: Its Potency is “inactive”.

Q: Which Potency does the source give for `CC1CC(C)CN(C(=O)COC(=O)c2ccc3ncsc3c2)C1` (stereo not drawn) here?
A: Its Potency is “inactive”.

Q: For `COc1ccc(C(=O)Nc2ccc3nc(N4CCCCC4)cc(C)c3c2)cc1OC`, which Potency is on record?
A: The Potency was 3.7 µM (active).

Q: With `C=CCCN(Cc1ccccc1)S(=O)(=O)c1ccccc1Br` as the compound, how does the Potency read?
A: The Potency was “inactive”.

Q: With `COc1ccc(C(CNC(=O)c2cc3c(s2)CCCC3)N2CCOCC2)cc1` (stereo not drawn) as the compound, how does the Potency read?
A: Its Potency is “inactive”.

Q: For `Cc1ccc(S(=O)(=O)c2nnn3c2nc(N2CCN(c4ccccn4)CC2)c2ccccc23)cc1`, which Potency is on record?
A: Its Potency is 1.47 µM (active).

Q: With `CC(C)CCN1CCC(C)(NC(=O)c2ccccc2)C1=O` (stereo not drawn) as the compound, how does the Potency read?
A: The Potency was “inactive”.

Q: For `O=C(Nc1ccc(Br)cc1)c1cc(S(=O)(=O)Nc2ccccn2)ccc1Cl`, which Potency is on record?
A: The Potency was “inactive”.

Q: For `COc1cc(CC(=O)N2CCC(n3nccc3NC(=O)C3CC3)CC2)cc(OC)c1OC`, which Potency is on record?
A: Its Potency is “inactive”.

Q: With `Cc1ccc(S(=O)(=O)NC(=O)c2cccc(C)c2)cc1` as the compound, how does the Potency read?
A: Its Potency is “inactive”.

Q: Which Potency does the source give for `CC(CCc1ccccc1)NC(=O)c1cnc(Cl)c(Cl)c1` (stereo not drawn) here?
A: Its Potency is “inactive”.

Q: Which Potency does the source give for `O=C(Nc1ccccc1C(=O)NCC1CCCO1)c1ccccc1F` (stereo not drawn) here?
A: Its Potency is “inactive”.

Q: Which Potency does the source give for `COc1ccc(S(=O)(=O)N2CCN(C(=O)NC3CCCCC3)CC2)cc1` here?
A: Its Potency is “inactive”.

Q: Which Potency does the source give for `O=c1c2ccccc2cnn1Cc1n[nH]c(=S)n1-c1ccccc1F` here?
A: Its Potency is “inactive”.

Q: For `CCOC(=O)C1=C(C)NC(=O)NC1c1ccccc1` (stereo not drawn), which Potency is on record?
A: Its Potency is “inactive”.

Q: For `CCOc1ccc(-n2c(N)c(C(=O)NCC3CCCO3)sc2=S)cc1` (stereo not drawn), which Potency is on record?
A: Its Potency is “inactive”.

Q: Which Potency does the source give for `Cc1cccc(N(Cc2ccccc2)C(=O)c2cc(S(=O)(=O)N3CCOCC3)ccc2F)c1` here?
A: Its Potency is 11.7 µM (active).

Q: For `CCc1nc(NCCO)c(C#N)c2c1CCCC2`, which Potency is on record?
A: Its Potency is “inactive”.

Q: With `Cc1c(C(=O)NC(C)C2CC3CCC2C3)cccc1[N+](=O)[O-]` (stereo not drawn) as the compound, how does the Potency read?
A: The Potency was “inactive”.

Q: For `COc1ccc(CN(C)C(=O)Cc2ccsc2)c(OC)c1OC`, which Potency is on record?
A: The Potency was 13.1 µM (active).

Q: For `Brc1ccc(CN2CC[C@H]3C=CCc4cccc(c43)C2)cc1`, which Potency is on record?
A: The Potency was 3.29 µM (active).

Q: With `COc1ccccc1NC(=O)C1=C(C)Nc2nnnn2C1c1cccc(Br)c1` (stereo not drawn) as the compound, how does the Potency read?
A: The Potency was “inactive”.

Q: For `CN(C(=O)CC1C(=O)NCCN1Cc1ccc2ccccc2c1)C1CCOCC1` (stereo not drawn), which Potency is on record?
A: Its Potency is “inactive”.

Q: For `COc1ccc(C(=O)Nc2ccccc2C(=O)N2CCN(c3ccccc3)CC2)cc1`, which Potency is on record?
A: The Potency was “inactive”.

Q: Which Potency does the source give for `Cc1ccccc1NC(=O)C1CCCN(C(=O)NCc2ccccc2)C1` (stereo not drawn) here?
A: The Potency was “inactive”.

Q: For `Cc1ccc(NC(=O)CSc2nnc(CNC(=O)c3ccccc3F)o2)cc1Cl`, which Potency is on record?
A: The Potency was “inactive”.

Q: Which Potency does the source give for `C#Cc1ccc([C@@H]2C=C(C(=O)O)O[C@H](OCCCCO)C2)cc1` here?
A: Its Potency is “inactive”.

Q: With `CC(C)c1c(C(=O)N/N=C/c2ccccc2C(=O)O)nnn1-c1nonc1N` as the compound, how does the Potency read?
A: The Potency was “inactive”.

Q: For `CCCCN(C(=O)c1nn(C)c(=O)c2ccccc12)c1c(N)n(CCC)c(=O)[nH]c1=O`, which Potency is on record?
A: Its Potency is “inactive”.

Q: With `CC(OC(=O)Cc1ccc(F)cc1)C(=O)N1CCc2ccccc21` (stereo not drawn) as the compound, how does the Potency read?
A: The Potency was “inactive”.

Q: Which Potency does the source give for `COc1ccc(Cl)cc1-n1c(C)cc(C(=O)OCC(=O)N2CC(=O)Nc3ccccc32)c1C` here?
A: Its Potency is 5.22 µM (active).

Q: With `O=C(CCC(=O)c1ccccc1)NCc1cccc(C(F)(F)F)c1` as the compound, how does the Potency read?
A: Its Potency is “inactive”.

Q: For `CCC/C(=N\O)c1c[nH]c2ccccc12`, which Potency is on record?
A: Its Potency is “inactive”.

Q: Which Potency does the source give for `COc1ccc(Cl)cc1NC(=O)C1CC(=O)N(c2ccc(F)cc2)C1` (stereo not drawn) here?
A: The Potency was “inactive”.

Q: For `CCOc1ccc(CN2CCN(CCCc3ccccc3)C(CCO)C2)cc1` (stereo not drawn), which Potency is on record?
A: The Potency was “inactive”.

Q: For `COc1ccc(NC(=O)CCC(=O)Nc2cc(OC)c(NC(=O)c3ccco3)cc2OC)c(OC)c1`, which Potency is on record?
A: Its Potency is “inactive”.

Q: For `Cc1ccc(S(=O)(=O)N2CCN(C(=O)COC(=O)c3c(C)noc3C)CC2)c(C)c1`, which Potency is on record?
A: The Potency was “inactive”.

Q: Which Potency does the source give for `CCc1ccc2[nH]c(=O)c(Cc3ccccc3)c(O)c2c1` here?
A: Its Potency is “inactive”.

Q: With `Cc1ccc(CN(C)Cc2cc(=O)oc3cc(C)c(Cl)cc23)cc1` as the compound, how does the Potency read?
A: Its Potency is “inactive”.

Q: For `COC(=O)c1ccc(NC(=O)CSc2nncn2-c2cccnc2)cc1`, which Potency is on record?
A: The Potency was “inactive”.

Q: For `Cc1nc(S(=O)(=O)c2ccc(Br)cc2)nc2c1CCC2`, which Potency is on record?
A: Its Potency is “inactive”.

Q: For `COC(=O)c1ccc(C(=O)NC2CC(C)(C)Cc3c2cnn3-c2ccc(F)cc2)nc1` (stereo not drawn), which Potency is on record?
A: Its Potency is “inactive”.

Q: Which Potency does the source give for `CCCn1nc(C(=O)Nc2ccc3nc(C)sc3c2)c2ccccc2c1=O` here?
A: Its Potency is “inactive”.

Q: Which Potency does the source give for `CC(=O)Oc1ccc(-c2nc3c(C)cccc3c(=O)o2)cc1` here?
A: Its Potency is “inactive”.

Q: For `COc1ccc(O)c(C(=O)c2cnc3onc(C(C)C)c3c2)c1`, which Potency is on record?
A: Its Potency is 2.62 µM (active).

Q: For `Cn1nc(C(F)(F)F)c2cc(C(=O)N3CCOCC3)sc21`, which Potency is on record?
A: The Potency was “inactive”.

Q: For `O=C(NCc1ccccc1CN1CCCC1)c1cccc(S(=O)(=O)Nc2ccc(F)cc2)c1`, which Potency is on record?
A: Its Potency is 13.1 µM (active).

Q: For `CC(OC(=O)CCCc1c[nH]c2ccccc12)C(=O)Nc1ccc(S(N)(=O)=O)cc1` (stereo not drawn), which Potency is on record?
A: The Potency was “inactive”.

Q: Which Potency does the source give for `O=C(CN1C(=O)CC(c2ccccc2)S(=O)(=O)c2ccccc21)NC1CCCC1` (stereo not drawn) here?
A: Its Potency is “inactive”.

Q: Which Potency does the source give for `CC1=C(C(=O)NC2CC(C)(C)Cc3c2cnn3-c2ccc(C)cc2)OCCO1` (stereo not drawn) here?
A: Its Potency is “inactive”.

Q: With `Cc1cccc(C)c1NC(=O)CSc1nc2c([nH]1)c(=O)n(C)c(=O)n2C` as the compound, how does the Potency read?
A: Its Potency is “inactive”.

Q: For `O=C(CCCCCn1c(=O)[nH]c2ccccc2c1=O)NCCc1c[nH]c2ccccc12`, which Potency is on record?
A: Its Potency is 8.28 µM (active).

Q: Which Potency does the source give for `CC(CCc1ccccc1)NCC(O)c1cccc([N+](=O)[O-])c1` (stereo not drawn) here?
A: Its Potency is 0.233 µM (active).

Q: Which Potency does the source give for `CC(=O)N1CCC(C(=O)OCc2ccc(Cl)cc2)(c2ccccc2)CC1` here?
A: The Potency was “inactive”.

Q: Which Potency does the source give for `Cc1cccc(NC(=O)C2CCCN(C(=O)Nc3ccc(F)cc3)C2)c1C` (stereo not drawn) here?
A: Its Potency is “inactive”.

Q: For `CN(C)Cc1ccccc1C1(O)c2ccccc2CSc2ccccc21` (stereo not drawn), which Potency is on record?
A: Its Potency is “inactive”.

Q: For `Cc1ccc(C)c(OCC(=O)NNC(=O)C2CCC2)c1`, which Potency is on record?
A: The Potency was “inactive”.

Q: For `COC(CNC(=O)c1ccc2c(c1)ncn2-c1cc(C)cc(C)c1)OC`, which Potency is on record?
A: The Potency was “inactive”.

From PubChem BioAssay AID504832 (National Center for Advancing Translational Sciences (NCATS), 2011)
